# About 79,000 compounds went through this panel and 15% of them were active in at least one assay; those are over-represented in the sample as a whole. Values without a mark were called inactive. The source made the active and inactive calls. Rule as the data show it: active = growth inhibition above about 70%; inactive = the rest.
# Assays:
# [1] = NCI Yeast Anticancer Drug Screen. Data for the wt1 strain (AID 149);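 also: 0% = growth of vehicle-treated wt1 cultures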; conditions: S. cerevisiae wt1 strain (SPY 50644) growth inhibition, active compounds read high
# Summary of the method: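 Yeast wt1 strain exposed to compounds; growth inhibition measured relative to vehicle-treated controls.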
# [2] = NCI Yeast Anticancer Drug Screen. Data for the rad50EPP+ strain (AID 151);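 also: 0% = growth of vehicle-treated control cultures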; conditions: S. cerevisiae rad50 mutant strain, active compounds read high
# Summary of the method: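 Compounds were applied to the rad50EPP+ yeast strain, which bears a defined DNA repair alteration, and growth inhibition was determined relative to vehicle-treated cultures.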
# [3] = NCI Yeast Anticancer Drug Screen. Data for the mgt1 strain (AID 153); conditions: S. cerevisiae mgt1 mutant growth inhibition, active compounds read high
# Summary of the method: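 Strain: mgt1 yeast, one of a set carrying defined DNA damage repair or cell cycle control alterations. Compound-treated growth compared with vehicle.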
# [4] = NCI Yeast Anticancer Drug Screen. Data for the rad50 strain (AID 155);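 also: 0% = growth of vehicle-only cultures of the same strain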; conditions: S. cerevisiae rad50 strain growth inhibition, active compounds read high
# Summary of the method: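 Yeast carrying a defined DNA repair defect were exposed to test compounds, and growth was compared with vehicle-treated controls to give percent inhibition.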
# [5] = NCI Yeast Anticancer Drug Screen. Data for the mec2-1 strain (AID 157); conditions: S. cerevisiae mec2-1 strain, active compounds read high
# Summary of the method: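 Strain: mec2-1 (DNA repair/cell cycle alteration). Compound exposure, then growth measured; inhibition expressed relative to vehicle.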
# [6] = NCI Yeast Anticancer Drug Screen. Data for the rad14 strain (AID 159);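 also: 0% = growth of vehicle-treated control cultures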; conditions: S. cerevisiae rad14 strain growth inhibition, active compounds read high
# Summary of the method: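 Yeast cells carrying a defined DNA-repair defect were exposed to compounds, and growth inhibition was calculated relative to vehicle-treated control cultures.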
# [7] = NCI Yeast Anticancer Drug Screen. Data for the sgs1 mgt1 strain (AID 161);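 also: 0% = growth of cultures given vehicle only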; conditions: S. cerevisiae sgs1 mgt1 strain, active compounds read high
# Summary of the method: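 Mutant yeast exposed to compound; growth scored against vehicle-only wells.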
# [8] = NCI Yeast Anticancer Drug Screen. Data for the CLN2oe strain (AID 163);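 also: 0% = growth of vehicle-only control cultures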; conditions: S. cerevisiae CLN2oe strain, active compounds read high
# Summary of the method: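 Growth of a genetically modified yeast strain is measured after compound exposure and compared with cultures given vehicle alone.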
# [9] = NCI Yeast Anticancer Drug Screen. Data for the cln2 rad14 strain (AID 165);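 also: 0% = growth equal to vehicle treated cultures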; conditions: S. cerevisiae cln2 rad14 strain, active compounds read high
# Summary of the method: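 Compounds are applied to the cln2 rad14 yeast strain, and growth is then compared with that of vehicle-treated cultures to give inhibition.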
# [10] = NCI Yeast Anticancer Drug Screen. Data for the bub3 strain (AID 167); conditions: S. cerevisiae bub3 mutant strain, active compounds read high
# Summary of the method: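 Compounds were applied to a genetically altered yeast strain carrying a cell-cycle control defect. Growth inhibition was scored against vehicle-treated controls.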
# [11] = NCI Yeast Anticancer Drug Screen. Data for the wt2 strain (AID 169);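 also: 0% = growth of vehicle-treated yeast cultures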; conditions: S. cerevisiae wt2 strain growth inhibition, active compounds read high
# Summary of the method: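 This strain belongs to a panel of yeast strains with defined genetic alterations in DNA damage repair or cell cycle control. Compounds are applied, and growth inhibition is measured against vehicle-treated cultures.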
# [12] = NCI Yeast Anticancer Drug Screen. Data for the mlh1 strain (AID 171);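 also: 0% = growth of vehicle-treated control cultures of the same strain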; conditions: S. cerevisiae mlh1 strain growth inhibition, active compounds read high
# Summary of the method: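 Growth of the mutant yeast strain after compound exposure, expressed as inhibition relative to vehicle-only controls.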
# [13] = NCI Yeast Anticancer Drug Screen. Data for the mlh1 rad18 strain (AID 175); conditions: S. cerevisiae mlh1 rad18 strain growth inhibition, active compounds read high
# Summary of the method: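 Read-out is yeast growth inhibition, calculated against vehicle-only controls. The compound was applied to a strain engineered with DNA damage repair alterations.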
# [14] = NCI Yeast Anticancer Drug Screen. Data for the rad18 strain (AID 177); conditions: S. cerevisiae rad18 mutant growth inhibition, active compounds read high
# Summary of the method: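 Growth of the mutant yeast strain after compound exposure, normalised to vehicle-only cultures.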
# [15] = NCI Yeast Anticancer Drug Screen. Data for the sgs1 strain (AID 173);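 also: 0% = growth of vehicle-only control cultures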; conditions: S. cerevisiae sgs1 mutant, active compounds read high
# Summary of the method: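 Growth of a yeast strain bearing a defined genetic alteration is measured after compound treatment. Inhibition is expressed relative to vehicle-only controls.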
# [16] = at 5.0 µM (retest, dose inferred, filed as 0.5)
# [17] = at 50.0 µM (retest, dose inferred, filed as 5.0)
structure (smiles),measurement,setting,value
CCOC(=O)/C(O)=C(/C=N/C(=S)Nc1c(CC)cccc1CC)C(=O)OCC,growth inhibition,[1]; at 1.2 µM,-31%
same,growth inhibition,[1]; at 3.7 µM,-7%
same,growth inhibition,[1]; at 11.0 µM,2%
same,growth inhibition,[1]; at 33.0 µM,21%
same,growth inhibition,[1]; at 100.0 µM,33%
same,growth inhibition,[2]; at 1.2 µM,-3%
same,growth inhibition,[2]; at 3.7 µM,-1%
same,growth inhibition,[2]; at 11.0 µM,-5%
same,growth inhibition,[2]; at 33.0 µM,-3%
same,growth inhibition,[2]; at 100.0 µM,-7%
same,growth inhibition,[3]; at 1.2 µM,-7%
same,growth inhibition,[3]; at 3.7 µM,-6%
same,growth inhibition,[3]; at 11.0 µM,0%
same,growth inhibition,[3]; at 33.0 µM,20%
same,growth inhibition,[3]; at 100.0 µM,35%
same,growth inhibition,[4]; at 1.2 µM,-6%
same,growth inhibition,[4]; at 3.7 µM,-3%
same,growth inhibition,[4]; [16],7%
same,growth inhibition,[4]; at 11.0 µM,11%
same,growth inhibition,[4]; at 33.0 µM,36%
same,growth inhibition,[4]; [17],65%
same,growth inhibition,[4]; at 50.0 µM,65.3%
same,growth inhibition,[4]; at 100.0 µM,47%
same,growth inhibition,[5]; at 1.2 µM,-10%
same,growth inhibition,[5]; at 3.7 µM,-5%
same,growth inhibition,[5]; [16],3%
same,growth inhibition,[5]; at 11.0 µM,10%
same,growth inhibition,[5]; at 33.0 µM,27%
same,growth inhibition,[5]; [17],34%
same,growth inhibition,[5]; at 50.0 µM,24.6%
same,growth inhibition,[5]; at 100.0 µM,36%
same,growth inhibition,[6]; at 1.2 µM,-7%
same,growth inhibition,[6]; at 3.7 µM,-7%
same,growth inhibition,[6]; at 11.0 µM,-2%
same,growth inhibition,[6]; at 33.0 µM,20%
same,growth inhibition,[6]; at 100.0 µM,38%
same,growth inhibition,[7]; [16],-4%
same,growth inhibition,[7]; [17],10%
same,growth inhibition,[7]; at 50.0 µM,51.3%
same,growth inhibition,[8]; at 1.2 µM,-16%
same,growth inhibition,[8]; at 3.7 µM,-23%
same,growth inhibition,[8]; at 11.0 µM,-19%
same,growth inhibition,[8]; at 33.0 µM,-1%
same,growth inhibition,[8]; at 100.0 µM,29%
same,growth inhibition,[9]; [16],-1%
same,growth inhibition,[9]; [17],25%
same,growth inhibition,[9]; at 50.0 µM,35.2%
same,growth inhibition,[10]; at 1.2 µM,-9%
same,growth inhibition,[10]; at 3.7 µM,-10%
same,growth inhibition,[10]; [16],-20%
same,growth inhibition,[10]; at 11.0 µM,-5%
same,growth inhibition,[10]; at 33.0 µM,12%
same,growth inhibition,[10]; [17],49%
same,growth inhibition,[10]; at 50.0 µM,67%
same,growth inhibition,[10]; at 100.0 µM,31%
same,growth inhibition,[11]; at 1.2 µM,-7%
same,growth inhibition,[11]; at 3.7 µM,-6%
same,growth inhibition,[11]; at 11.0 µM,-1%
same,growth inhibition,[11]; at 33.0 µM,23%
same,growth inhibition,[11]; at 100.0 µM,40%
same,growth inhibition,[12]; at 1.2 µM,-6%
same,growth inhibition,[12]; at 3.7 µM,-4%
same,growth inhibition,[12]; at 11.0 µM,6%
same,growth inhibition,[12]; at 33.0 µM,28%
same,growth inhibition,[12]; at 100.0 µM,45%
same,growth inhibition,[13]; [16],-8%
same,growth inhibition,[13]; [17],36%
same,growth inhibition,[13]; at 50.0 µM,59.9%
same,growth inhibition,[14]; at 1.2 µM,-4%
same,growth inhibition,[14]; at 3.7 µM,-8%
same,growth inhibition,[14]; at 11.0 µM,8%
same,growth inhibition,[14]; at 33.0 µM,46%
same,growth inhibition,[14]; at 100.0 µM,62%
O=C(O)NCC1CCCCC1 (tested in a mixture with another compound),growth inhibition,[1]; at 1.2 µM,-1%
same,growth inhibition,[1]; at 3.7 µM,-4%
same,growth inhibition,[1]; at 11.0 µM,-4%
same,growth inhibition,[1]; at 33.0 µM,-5%
same,growth inhibition,[1]; at 100.0 µM,-4%
same,growth inhibition,[2]; at 1.2 µM,0%
same,growth inhibition,[2]; at 3.7 µM,-4%
same,growth inhibition,[2]; at 11.0 µM,-3%
same,growth inhibition,[2]; at 33.0 µM,7%
same,growth inhibition,[2]; at 100.0 µM,4%
same,growth inhibition,[3]; at 1.2 µM,-2%
same,growth inhibition,[3]; at 3.7 µM,-4%
same,growth inhibition,[3]; at 11.0 µM,-4%
same,growth inhibition,[3]; at 33.0 µM,-4%
same,growth inhibition,[3]; at 100.0 µM,16%
same,growth inhibition,[4]; at 1.2 µM,2%
same,growth inhibition,[4]; at 3.7 µM,-3%
same,growth inhibition,[4]; [16],1%
same,growth inhibition,[4]; at 11.0 µM,-6%
same,growth inhibition,[4]; at 33.0 µM,7%
same,growth inhibition,[4]; [17],38%
same,growth inhibition,[4]; at 50.0 µM,-12.8%
same,growth inhibition,[4]; at 100.0 µM,83% (active)
same,growth inhibition,[5]; at 1.2 µM,-3%
same,growth inhibition,[5]; at 3.7 µM,-1%
same,growth inhibition,[5]; [16],-15%
same,growth inhibition,[5]; at 11.0 µM,-4%
same,growth inhibition,[5]; at 33.0 µM,-5%
same,growth inhibition,[5]; [17],19%
same,growth inhibition,[5]; at 50.0 µM,8.35%
same,growth inhibition,[5]; at 100.0 µM,22%
same,growth inhibition,[6]; at 1.2 µM,0%
same,growth inhibition,[6]; at 3.7 µM,-6%
same,growth inhibition,[6]; at 11.0 µM,-5%
same,growth inhibition,[6]; at 33.0 µM,-1%
same,growth inhibition,[6]; at 100.0 µM,61%
same,growth inhibition,[7]; [16],-2%
same,growth inhibition,[7]; [17],39%
same,growth inhibition,[7]; at 50.0 µM,-35.7%
same,growth inhibition,[8]; at 1.2 µM,1%
same,growth inhibition,[8]; at 3.7 µM,-7%
same,growth inhibition,[8]; at 11.0 µM,-6%
same,growth inhibition,[8]; at 33.0 µM,-5%
same,growth inhibition,[8]; at 100.0 µM,26%
same,growth inhibition,[10]; at 1.2 µM,-4%
same,growth inhibition,[10]; at 3.7 µM,-4%
same,growth inhibition,[10]; [16],-5%
same,growth inhibition,[10]; at 11.0 µM,-7%
same,growth inhibition,[10]; at 33.0 µM,-2%
same,growth inhibition,[10]; [17],10%
same,growth inhibition,[10]; at 50.0 µM,0.5%
same,growth inhibition,[10]; at 100.0 µM,58%
same,growth inhibition,[11]; at 1.2 µM,-2%
same,growth inhibition,[11]; at 3.7 µM,2%
same,growth inhibition,[11]; at 11.0 µM,-5%
same,growth inhibition,[11]; at 33.0 µM,-4%
same,growth inhibition,[11]; at 100.0 µM,37%
same,growth inhibition,[12]; at 1.2 µM,-2%
same,growth inhibition,[12]; at 3.7 µM,-6%
same,growth inhibition,[12]; at 11.0 µM,-7%
same,growth inhibition,[12]; at 33.0 µM,-3%
same,growth inhibition,[12]; at 100.0 µM,32%
same,growth inhibition,[15]; at 1.2 µM,-4%
same,growth inhibition,[15]; at 3.7 µM,6%
same,growth inhibition,[15]; at 11.0 µM,-23%
same,growth inhibition,[15]; at 33.0 µM,-5%
same,growth inhibition,[15]; at 100.0 µM,75% (active)
same,growth inhibition,[13]; [16],0%
same,growth inhibition,[13]; [17],34%
same,growth inhibition,[13]; at 50.0 µM,6.1%
same,growth inhibition,[14]; at 1.2 µM,0%
same,growth inhibition,[14]; at 3.7 µM,-1%
same,growth inhibition,[14]; at 11.0 µM,-5%
same,growth inhibition,[14]; at 33.0 µM,2%
same,growth inhibition,[14]; at 100.0 µM,45%

# Source: PubChem BioAssay (NCI)
